# Bioassay records: PubChem, several laboratories
# Rows were chosen to be rich in hits. Some 4.9% of all compounds tested hit in one or more screens of this group.
# Beta cell apopt = inhibitors of cytokine-induced beta cell apoptosis, primary screen, luminescence; INS-1E cytokine-induced death, ATP luminescence, 48 h; percent of positive-control rescue, neutral wells zero; protection from apoptosis, % (concentration not given with the values); 0.8% of 300,000 active; AID 435005, 2010;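 active = Every replicate reaches about 75%, or at least half do and their mean reaches it too, limit read from the data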;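 note: 0% = cytokine-treated negative control wells and 100% = positive control rescue; higher means more ATP so stronger rescue from cytokine killing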
# PP5 inh = PP5 phosphatase inhibitors, primary screen, biochemical, fluorescence. Serine/threonine-protein phosphatase 5 (Homo sapiens), P53041. purified PP5c, OMFP substrate fluorescence. inhibition, % at 6.7 µM. 0.18% of 320,000 active. AID 1987, 2009;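 active = inhibition above the campaign's mean inhibition across all tested compounds plus 3 SD, cut at about 9.5% in these data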;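 note: 0% = DMSO only and 100% = 100 µM cantharidin control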
# Target sequence (P53041 whole entry, looked up): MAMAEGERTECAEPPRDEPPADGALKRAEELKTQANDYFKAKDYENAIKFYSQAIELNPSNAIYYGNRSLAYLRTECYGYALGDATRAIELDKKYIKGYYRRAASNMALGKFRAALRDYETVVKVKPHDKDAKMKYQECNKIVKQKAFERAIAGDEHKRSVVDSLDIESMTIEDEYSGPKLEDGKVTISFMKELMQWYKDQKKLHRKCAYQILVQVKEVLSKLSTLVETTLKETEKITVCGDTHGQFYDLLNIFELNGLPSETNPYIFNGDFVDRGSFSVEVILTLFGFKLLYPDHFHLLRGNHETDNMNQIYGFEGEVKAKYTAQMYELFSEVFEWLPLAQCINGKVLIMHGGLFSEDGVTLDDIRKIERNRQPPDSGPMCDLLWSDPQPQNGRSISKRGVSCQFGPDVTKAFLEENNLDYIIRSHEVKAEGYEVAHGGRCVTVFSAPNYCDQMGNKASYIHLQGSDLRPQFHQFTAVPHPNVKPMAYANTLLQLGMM
# Calb FLC = C. albicans growth inhibition with fluconazole, primary screen, CaCi-2 strain, Alamar Blue fluorescence. 0.57% of 300,000 active. C. albicans CaCi-2 (fluconazole-resistant clinical isolate) + fluconazole, 48 h. growth inhibition, % (no concentration beside the values);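 active = growth inhibition above about 58% in most replicates, limit read from the data, passing the limit was not always enough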;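 note: all wells also contain fluconazole at 8 µg/ml as a sub-toxic cotreatment; 0% = median of DMSO wells and 100% = median of geldanamycin control wells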
# Mdm2 MdmX PPI = inhibitors of human Mdm2-MdmX association, primary screen, cell-based, luminescence, split luciferase, SaOS-2, uHTS; 3% of 330,000 active; inhibition, % at 8 µM; SaOS-2 split-luciferase Mdm2/MdmX complementation; Protein Mdm4 (Homo sapiens) + E3 ubiquitin-protein ligase Mdm2 (Homo sapiens), …; AID 485346, 2010;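 active = inhibition of at least 50% at 8 µM in the primary screen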
# CSC inhib = cancer stem cell viability inhibitors, primary screen, luminescence | cancer stem cell-like cells viability | inhibition, % at 7.5 µM | AID 2717, 2010 | 1.1% of 300,000 active; in the data active = inhibition above about 75%; tested in HMLE shEcad cells
# PP1 counter = PP1-alpha phosphatase inhibitors, primary screen, counter-screen for PP5 inhibitor project, biochemical, fluorescence, OMFP substrate, single point; Serine/threonine-protein phosphatase PP1-alpha catalytic subunit (Homo sapiens), P62136; purified PP1alpha; inhibition, % at 6.7 µM; 0.9% of 320,000 active;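 active = inhibition above the mean inhibition of all tested compounds plus 3 SD, computed separately for each screening campaign, cut at about 15% in these data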
# PP1 inh confirm = PP1 phosphatase inhibitors, confirmation, biochemical, fluorescence, OMFP substrate, triplicate; 52% of 1,900 active; shares compounds with PP1 counter; purified PP1alpha; AID 2358, 2010; inhibition, % at 6.7 µM;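 active = mean PP1 inhibition above a set limit taken from the earlier primary screen, cut at about 15% in these data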
# PP5 counter = PP5 phosphatase inhibition by PP1 hits, confirmation, counter-screen for PP1 inhibitor project, biochemical, fluorescence, triplicate. 4% of 1,900 active. shares compounds with PP1 counter. purified PP5c, OMFP fluorescence. inhibition, % at 6.7 µM. AID 2360, 2010;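 active = mean PP5 inhibition over triplicate wells above about 9.5% taken from the earlier PP1 screen, limit read from the data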
# Mdm2 MdmX conf = Mdm2-MdmX complex disruptors, retested hits, confirmation, luminescence, single concentration; inhibition, % at 8 µM; Mdm2-MdmX binding, luminescent assay; shares compounds with Mdm2 MdmX PPI; 55% of 10,000 active; in the data active = inhibition above about 40%
# Full FLuc ctr = full-length luciferase signal inhibition, confirmation, counter-screen for Mdm2/MdmX interaction inhibitor project, cell-based, single concentration, SaOS-2. SaOS-2 full-length luciferase counterscreen, luminescence. inhibition, % at 8 µM. shares compounds with Mdm2 MdmX PPI. 77% of 6,200 active;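 active = mean inhibition at 8 µM reaching about 37%, which flags the compound as non-specific, limit read from the data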;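 note: p53-null SaOS-2 cells with luciferase driven by a doxycycline-inducible promoter; compound on cells about two nights before reading with doxycycline added after day one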
# The depositor's hits bear a star; ? = inconclusive; nt = no result given; ! = repeats disagree.
SMILES,Beta cell apopt,PP5 inh,Calb FLC,Mdm2 MdmX PPI,CSC inhib,PP1 counter,PP1 inh confirm,PP5 counter,Mdm2 MdmX conf,Full FLuc ctr
CCc1ccc2[nH]c(=O)c(CN(Cc3ccc4c(c3)OCO4)Cc3nnnn3C3CCCC3)cc2c1,25,4,-15,64*,1,21*,6,2,12,nt
Cc1[nH]n2c(=O)cc(-c3ccc([N+](=O)[O-])cc3)nc2c1-c1ccccc1,3,1,-1,66*,-9,45*,35*,2,66*,39*
CCOc1ccc(-c2cc(C(=O)NCCCn3ccnc3)c3cc(Br)ccc3n2)cc1,108*,4,8,100*,11,21*,6,1,23,nt
O=C(NNC(=O)c1cccnc1SCc1cccc([N+](=O)[O-])c1)c1ccccn1,nt,-1,?,55*,nt,20*,19*,-5,79*,21
O=C(N/N=C/c1ccc(Cl)cc1Cl)c1n[nH]c2c1CCCC2,10,0,1,-57,-2,6,nt,nt,nt,nt
CN(CC1CCCO1)S(=O)(=O)c1ccc(C(=O)Nc2nc(-c3ccccn3)cs2)cc1 (stereo not drawn),104*,1,nt,89*,70,29*,28*,-3,80*,27
CC(C)(C)n1nnnc1C(c1ccc(Cl)cc1)N(Cc1cccnc1)Cc1ccco1 (stereo not drawn),-1,1,24,23,-1,2,nt,nt,nt,nt
COc1ccc(-c2csc(NC(=O)c3ccccc3NS(=O)(=O)c3ccc(F)c(F)c3)n2)cc1,87*,12*,45,90*,114*,27*,24*,7,91*,22
Oc1c(C(c2ccc(Cl)cc2)N2CCCC2)cc(Cl)c2cccnc12 (stereo not drawn),16,5,99*,80*,99*,25*,22*,-2,72*,33
COC(=O)c1ccc2c(c1)C(C)(C)C(/C=C/c1ccccc1O)=[N+]2C,1,5,3,71*,78*,19*,13,-4,100*,52*
Cc1cccc(N=Nc2ccc(O)c3ncccc23)c1,88*,2,-1,73*,99*,29*,29*,-1,89*,22
CC(C)C[C@H](NC(=O)c1[nH]cnc1C(=O)N[C@@H](C)c1ccccc1)C(=O)OCc1ccccc1,-1,12*,11,51*,0,18*,15,5,21,nt
CCOC(=O)c1cc(-c2ccccc2)sc1NC(=O)C(C)OC(=O)c1cccnc1OCC (stereo not drawn),-7,4,0,-3,nt,-3,nt,nt,nt,nt
COc1cccc(-c2nc(-c3ccc(Br)o3)no2)c1,1,-2,-21,-18,7,-3,nt,nt,nt,nt
COc1ccc2[nH]c3c(C)c4ccncc4c(C)c3c2c1,100*,7,105*,100*,-5,35*,17*,-1,92*,7
COc1ccc(C)c2sc(NNC(=O)COc3ccccc3)nc12,3,2,-13,-1,1,2,nt,nt,nt,nt
COc1ccccc1CNC(=O)CSc1ccc(-c2ccncc2)nn1,2,-1,-1,14,-5,4,nt,nt,nt,nt
COc1ccc(Nc2nc(N3CCCCC3)c3ccccc3n2)cc1,73,3,-14,59*,16,21*,3,3,30,nt
CCOC(=O)C1C(=O)NC(c2ccccc2)=NC1c1ccc(Br)cc1 (stereo not drawn),3,0,?,-14,-7,0,nt,nt,nt,nt
Cc1ccc(C(=O)Nc2nc(-c3ccccn3)cs2)cc1S(=O)(=O)N1CCOCC1,90*,7,nt,89*,nt,31*,35*,-1,81*,23
NC(=NCCCCCCN=C(N)/N=C(\N)Nc1ccc(Cl)cc1)/N=C(\N)Nc1ccc(Cl)cc1,120*,5,106*,91*,78*!,20*,5,0,66*,57*
c1ccc(-c2cn(-c3ccccc3)c3ncnc(N4CCCCC4)c23)cc1,3,-1,-6,21,71,-3,nt,nt,nt,nt
C[C@@]12C(=O)N(CCO)CC(=O)N1[C@H](/C=C/c1ccccc1)[C@@H]1C(=O)N(c3ccccc3)C(=O)[C@@H]12,3,0,-4,-14,-9,-2,nt,nt,nt,nt
CCOc1ccc(S(=O)(=O)N2CC(=O)Nc3ccccc32)cc1,-3,0,5,8,23,0,nt,nt,nt,nt
CCCOc1ccc(/C=N/Nc2cc(N3CCOCC3)ncn2)c(O)c1,91*,0,14,73*,98*,27*,23*,-6,81*,24
SMILES,Beta cell apopt,PP5 inh,Calb FLC,Mdm2 MdmX PPI,CSC inhib,PP1 counter,PP1 inh confirm,PP5 counter,Mdm2 MdmX conf,Full FLuc ctr
Cc1ccc(Nc2c(-c3ccccn3)nc3cc(C)ccn23)cc1,103*,5,?,92*,98*,40*,42*,3,89*,55*
CCCCCCN(C(=O)CCCCCN1C(=O)NC(c2cccc([N+](=O)[O-])c2)C(C(=O)OCc2ccccc2)=C1C)C(C(=O)NCCCC)c1ccc(OCC(=O)OC)c(C(=O)OC)c1 (stereo not drawn),0,6,1,85*,-43,36*,37*,5,-14,nt
Clc1ccc(C2=Nn3c(nnc3-c3n[nH]c4c3CCC4)SC2)cc1Cl,-32,2,-7,89*,32,23*,28*,3,69*,34
COc1ccccc1N1CCN(C(=O)CSc2ncccc2-c2nc3ccccc3[nH]2)CC1,12,5,44,13,-1,0,nt,nt,nt,nt
CCn1c(CC(=O)Nc2ccc(F)cc2)nnc1SCC(=O)N1CCOCC1,-1,1,4,-4,-19,-3,nt,nt,nt,nt
CCOC(=O)c1ccc(NS(=O)(=O)c2ccc(Cl)nc2)cc1,1,-3,32,-5,-9,-54,2,2,nt,nt
O=C(Cc1ccc(Cl)cc1)Nc1ccc(-c2cc3ccccc3oc2=O)c(Cl)c1,25,2,-12,59*,82*,23*,24*,3,62*,52*
